Active and inactive are the calls of the source. The rule behind the calls is not given here.
Assay: off-target activity on Bfl-1 – biochemical, set 4, counter-screen for UBC13 polyubiquitination inhibitor project, SAR follow-up (AID 602400)
Settings: Bfl-1 counterscreen for UBC13 inhibitors
In the case of `O=C(Nc1ccc(CN2CCCCC2)cc1)C1CCN(c2ncnc3c2nc2n3CCCCC2)CC1`, the IC50 is reported as > 100 µM (inactive).
For `O=C(NCC1CCN(Cc2ccccc2Cl)CC1)C1CCCN(c2ncnc3c2nc2n3CCCC2)C1` (stereo not given), the IC50 was > 100 µM (inactive).
With `Cc1ccc(NC(=O)C2CCN(c3ncnc4c3nc3n4CCCCC3)CC2)c(Cl)c1` the IC50 was > 100 µM (inactive).
In the case of `Cc1ccc(NC(=O)C2CCCN(c3ncnc4c3nc3n4CCCC3)C2)cc1Br` (stereo not given), the IC50 is reported as > 100 µM (inactive).
In the case of `Cc1c(Cl)cccc1NC(=O)C1CCN(c2ncnc3c2nc2n3CCCCC2)CC1`, the IC50 is reported as > 100 µM (inactive).
With `Cc1cc(Cl)ccc1NC(=O)C1CCN(c2ncnc3c2nc2n3CCCCC2)CC1` the IC50 was > 100 µM (inactive).
For `Cc1ccc(NC(=O)C2CCN(c3ncnc4c3nc3n4CCCC3)CC2)cc1F`, the IC50 was > 100 µM (inactive).
For `O=C(NCc1ccc(Cl)c(Cl)c1)C1CCCN(c2ncnc3c2nc2n3CCCC2)C1` (stereo not given), the IC50 was > 100 µM (inactive).
With `O=C(C1CCN(c2ncnc3c2nc2n3CCCCC2)CC1)N1CCN(c2ccc(F)cc2)CC1` the IC50 was > 100 µM (inactive).
With `O=C(NCC1CCN(Cc2ccc(Cl)cc2)CC1)C1CCCN(c2ncnc3c2nc2n3CCCC2)C1` (stereo not given) the IC50 was 76.8 µM (active).
In the case of `Cc1ccc(NC(=O)C2CCN(c3ncnc4c3nc3n4CCCC3)CC2)cc1Br`, the IC50 is reported as 14.7 µM (active).
For `CCCN1CCN(C(=O)C2CCN(c3ncnc4c3nc3n4CCCCC3)CC2)CC1`, the IC50 was > 100 µM (inactive).
In the case of `O=C(NCC1CCN(Cc2ccccc2Cl)CC1)C1CCCN(c2ncnc3c2nc2n3CCCCC2)C1` (stereo not given), the IC50 is reported as > 100 µM (inactive).
In the case of `O=C(Nc1cc(F)ccc1F)C1CCN(c2ncnc3c2nc2n3CCCCC2)CC1`, the IC50 is reported as > 100 µM (inactive).
In the case of `O=C(Nc1ccc(F)c(Cl)c1)C1CCN(c2ncnc3c2nc2n3CCCCC2)CC1`, the IC50 is reported as > 100 µM (inactive).
With `CC1CC(C)CN(C(=O)C2CCN(c3ncnc4c3nc3n4CCCCC3)CC2)C1` (stereo not given) the IC50 was > 100 µM (inactive).
With `O=C(NCCCN1CCN(c2ccc(F)cc2)CC1)C1CCCN(c2ncnc3c2nc2n3CCCCC2)C1` (stereo not given) the IC50 was > 100 µM (inactive).
In the case of `Cc1ccccc1CN1CCC(CNC(=O)C2CCCN(c3ncnc4c3nc3n4CCCCC3)C2)CC1` (stereo not given), the IC50 is reported as > 100 µM (inactive).
For `O=C(NCC1CCN(Cc2cccc(Cl)c2)CC1)[C@@H]1CCCN(c2ncnc3c2nc2n3CCCC2)C1`, the IC50 was > 100 µM (inactive).
In the case of `O=C(NCC1CCN(Cc2cccc(Cl)c2)CC1)[C@@H]1CCCN(c2ncnc3c2nc2n3CCCCC2)C1`, the IC50 is reported as > 100 µM (inactive).
In the case of `O=C(NCC1CCN(Cc2ccccc2F)CC1)C1CCCN(c2ncnc3c2nc2n3CCCCC2)C1` (stereo not given), the IC50 is reported as > 100 µM (inactive).
In the case of `O=C(C1CCN(c2ncnc3c2nc2n3CCCCC2)CC1)N1CCN(c2ncccn2)CC1`, the IC50 is reported as > 100 µM (inactive).
In the case of `COc1cc(Cl)c(C)cc1NC(=O)C1CCN(c2ncnc3c2nc2n3CCCCC2)CC1`, the IC50 is reported as > 100 µM (inactive).
For `Cc1cccc(NC(=O)C2CCN(c3ncnc4c3nc3n4CCCCC3)CC2)c1C`, the IC50 was > 100 µM (inactive).
With `Cc1ccc(C)c(N2CCN(CCCNC(=O)C3CCCN(c4ncnc5c4nc4n5CCCCC4)C3)CC2)c1` (stereo not given) the IC50 was > 100 µM (inactive).
With `Cc1cc(C)cc(NC(=O)C2CCN(c3ncnc4c3nc3n4CCCCC3)CC2)c1` the IC50 was 72.9 µM (active).
With `COc1ccc(Cl)cc1NC(=O)C1CCN(c2ncnc3c2nc2n3CCCCC2)CC1` the IC50 was > 100 µM (inactive).
With `Cc1ccc(NC(=O)C2CCCN(c3ncnc4c3nc3n4CCCC3)C2)cc1C` (stereo not given) the IC50 was > 100 µM (inactive).
In the case of `Cc1cccc(N2CCN(CCCNC(=O)C3CCCN(c4ncnc5c4nc4n5CCCCC4)C3)CC2C)c1` (stereo not given), the IC50 is reported as > 100 µM (inactive).
In the case of `CN(CCNC(=O)C1CCN(c2ncnc3c2nc2n3CCCCC2)CC1)Cc1ccccc1`, the IC50 is reported as > 100 µM (inactive).
In the case of `CC1CCCCN1C(=O)C1CCN(c2ncnc3c2nc2n3CCCCC2)CC1` (stereo not given), the IC50 is reported as > 100 µM (inactive).
In the case of `COc1ccccc1N1CCN(CCCNC(=O)C2CCCN(c3ncnc4c3nc3n4CCCCC3)C2)CC1` (stereo not given), the IC50 is reported as > 100 µM (inactive).
In the case of `Cc1cc(C)cc(NC(=O)C2CCN(c3ncnc4c3nc3n4CCCC3)CC2)c1`, the IC50 is reported as 23.9 µM (active).
With `CCC1CCCCN1CCCNC(=O)C1CCN(c2ncnc3c2nc2n3CCCCC2)CC1` (stereo not given) the IC50 was > 100 µM (inactive).
For `Cc1cc(C)cc(NC(=O)C2CCCN(c3ncnc4c3nc3n4CCCC3)C2)c1` (stereo not given), the IC50 was > 100 µM (inactive).

Source: PubChem BioAssay AID602400 (Sanford-Burnham Center for Chemical Genomics, 2012)
